Some test systems named below: T-47D breast; BT-549 breast; MDA-MB-435 melanoma; SW-620 colon; MCF7 breast; HCT-116 colon; HCC-2998 colon; KM12 colon.
Common to all, as to assay: NCI-60 one-dose screen, 48 h (100 = growth as untreated, 0 = no growth, -100 = all killed)
What all share (conditions): 10 µM unless noted

Compounds without any hit were thinned out: in the full panel of roughly 83,000, 20% have a hit.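 Note: values are percent growth. 100 is the growth of untreated cells, values between 100 and 0 indicate rising inhibition; between -100 and 0 indicates cell death.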 A number with no mark means an inactive call. The source made the active and inactive calls. Rule for the calls: active = growth percent below 10; inactive = the rest.

For the molecule `C=CCn1c(SCC(=O)Nc2ccc(/C(C)=N/O)cc2)nnc1-c1cc(-c2ccc(S(N)(=O)=O)cc2)nc2ccccc12`, the growth in the test with T-47D breast was 27.4%; in the test with BT-549 breast, 58.8%; with MDA-MB-435 melanoma it was 67.3%; in the test on SW-620 colon, 84.2%; with MCF7 breast, 43.3%; with HCT-116 colon, 77.7%. In addition, the growth with HCC-2998 colon was 101%; in the test with KM12 colon it was 86.5%.

As for `O=C(Cc1ccc(NC(=O)c2cccc(Cl)c2)cc1)NCc1ccccc1`, the growth in the test with T-47D breast is 54.2%; in the test on BT-549 breast, 61%; with MDA-MB-435 melanoma, -30.1% (active); with SW-620 colon, 25.3%; in the test on MCF7 breast it was 22.1%; with HCT-116 colon it was 25.3%. Moreover, the growth is 73.3% with HCC-2998 colon and 24.8% in the test on KM12 colon.

Take `Fc1ccc2[nH]cc(-c3nc(-c4c[nH]c5ccncc45)cs3)c2c1`: the growth in the test with T-47D breast was -30.3% (active); in the test on BT-549 breast, 70%; with MDA-MB-435 melanoma, -75.3% (active); with SW-620 colon, -63.5% (active); in the test on MCF7 breast, -46.7% (active); in the test with HCT-116 colon, -85.6% (active). Also, the growth with HCC-2998 colon is -74.3% (active); in the test on KM12 colon, -67.1% (active).

Regarding `COc1cc(/C=N/Nc2ccc(Br)cc2)cc(OC)c1OC`, the growth with T-47D breast is 30.8%; with BT-549 breast, 95.1%; with MDA-MB-435 melanoma, 39.5%; in the test with SW-620 colon, 46.8%; with MCF7 breast, 51%; in the test with HCT-116 colon, 60.8%. For the same molecule, the growth is 45.7% with HCC-2998 colon and 16.3% in the test with KM12 colon.

As for `O=C1/C(=C2\SC(=S)N(C3CC3)C2=O)SC(=S)N1C1CC1`, the growth is 94.6% with T-47D breast; 97.5% in the test with BT-549 breast; 103% in the test on MDA-MB-435 melanoma; 98.4% in the test with SW-620 colon; 91.6% in the test with MCF7 breast; 100% in the test with HCT-116 colon. In addition, the values for the growth in the test with HCC-2998 colon and in the test with KM12 colon were 102% and 101%, respectively.

Turning to `CC1=C(CCC(C)NCc2ccc(OCCCN3CCCCC3)cc2)C(C)(C)CCC1` (stereo not given), the growth in the test with T-47D breast was -64.8% (active); in the test on BT-549 breast, -63.9% (active); with MDA-MB-435 melanoma, -93.8% (active); in the test on SW-620 colon, -80.3% (active); in the test with MCF7 breast, -58.4% (active); with HCT-116 colon, -85.3% (active). The growth is -84.3% (active) in the test with HCC-2998 colon and -80% (active) in the test on KM12 colon.

For the molecule `O=C1NC(=O)/C(=C/c2c(-c3ccccc3)nc3sc(COc4ccccc4)nn23)S1`, the growth in the test with T-47D breast was 89.4%; with BT-549 breast it was 92.8%; with MDA-MB-435 melanoma, 102%; in the test on SW-620 colon, 105%; in the test with MCF7 breast, 83.5%; in the test on HCT-116 colon, 89.3%. Besides, the growth in the test on HCC-2998 colon was 107%; with KM12 colon, 100%.

With `C#CCO[C@H]1CC(CC#C)(CC#C)C(=O)[C@@H]2[C@H]1[C@H]1C[C@@H]3[C@@]4(C)CCC[C@@](C)(C(=O)OC)[C@@H]4CC[C@@]23C=C1C(C)C`, the growth in the test on T-47D breast is 84%; with BT-549 breast, 101%; in the test with MDA-MB-435 melanoma, 100%; in the test with SW-620 colon, 95.9%; in the test with MCF7 breast, 96.1%; with HCT-116 colon, 96.1%. Besides, the growth with HCC-2998 colon is 103%; in the test on KM12 colon, 63.1%.

With `CCCCC#Cc1c(I)n(C)c(=O)[nH]c1=O`, the growth was -2.85% (active) in the test on T-47D breast; -57.1% (active) in the test on BT-549 breast; -36.8% (active) in the test on MDA-MB-435 melanoma; -93.2% (active) in the test with SW-620 colon; 52.3% in the test on MCF7 breast; -41.1% (active) with HCT-116 colon. The growth was -25.6% (active) in the test on HCC-2998 colon and 108% in the test on KM12 colon.

As to `COc1cc(-c2nc3c(ncc4ccc(=O)n(-c5ccccc5)c43)s2)cc(OC)c1OC`, the growth in the test on T-47D breast is 37.9%; in the test with BT-549 breast, 61.8%; in the test on MDA-MB-435 melanoma, 81%; in the test on SW-620 colon, 89.4%; in the test with MCF7 breast it was 55.1%; in the test with HCT-116 colon it was 79.6%. Moreover, the growth in the test with HCC-2998 colon was 85%; with KM12 colon, 79.3%.
